Screens as filed in PubChem.
ELG1 genotox – qHTS screen for small molecules that induce genotoxicity in human embryonic kidney (HEK293T) cells expressing luciferase-tagged ELG1 | Potency, µM (highest dose often 46 µM), most hits filed as activators | AID 504466, 2011 | hit rate 1.3% among 330,000 | HEK293T ELG1-luciferase reporter, luminescence, 16 h; further: nearly all actives have a fitted effect of over 60% in size
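Genotoxic stress is detected as increased luminescence from luciferase-tagged ELG1 in HEK293T cells, measured with ONE-Glo after a 16 hr treatment at 37 °C.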
Rab9 promoter act – qHTS Assay for Rab9 Promoter Activators; Huh7 Rab9 promoter-luciferase reporter, luminescence, 24 h; Potency, µM (doses to about 9.22 µM), actives largely listed as activators; AID 485297, 2010; hit rate 2.8% among 320,000; further: nearly all actives have a fitted effect of over 60% in size
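Measured in stably transfected Huh7 cells bearing a Rab9 promoter–luciferase construct: 24 h compound treatment at 37 °C, followed by luminescence detection.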
FLuc modulator – qHTS profiling assay for firefly luciferase inhibitor/activator using purifed enzyme and Km concentrations of substrates (counterscreen for miR-21 project); Luciferin 4-monooxygenase (Photinus pyralis), P08659; purified FLuc, Km substrates, luminescence inhibition; Potency, µM (top dose mostly 57.5 µM), hits mostly inhibitors; hit rate 6.9% among 360,000; AID 588342, 2011; further: nearly all actives have a fitted effect of over 55% in size
Target sequence (P08659 whole entry, looked up): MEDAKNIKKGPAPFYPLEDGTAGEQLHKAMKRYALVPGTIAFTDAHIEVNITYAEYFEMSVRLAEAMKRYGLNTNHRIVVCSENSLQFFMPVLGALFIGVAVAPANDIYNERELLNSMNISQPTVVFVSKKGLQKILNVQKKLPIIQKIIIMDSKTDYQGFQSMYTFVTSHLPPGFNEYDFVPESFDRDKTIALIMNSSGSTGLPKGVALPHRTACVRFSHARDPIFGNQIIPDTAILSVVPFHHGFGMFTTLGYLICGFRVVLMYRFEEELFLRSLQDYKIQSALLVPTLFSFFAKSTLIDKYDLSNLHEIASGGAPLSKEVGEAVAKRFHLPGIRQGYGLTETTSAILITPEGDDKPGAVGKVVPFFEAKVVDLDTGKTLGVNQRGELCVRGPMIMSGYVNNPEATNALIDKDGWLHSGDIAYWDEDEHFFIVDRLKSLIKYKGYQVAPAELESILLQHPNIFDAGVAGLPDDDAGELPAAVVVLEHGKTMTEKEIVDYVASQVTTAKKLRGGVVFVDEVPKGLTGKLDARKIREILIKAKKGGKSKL
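Purified P. pyralis luciferase, 10 nM final, with Km-level 10 uM D-luciferin and 10 uM ATP in 50 mM Tris acetate pH 7.5, 10 mM Mg acetate, 0.01% Tween-20, 0.05% BSA; 6-point qHTS titration about 60 µM downward; luminescence read.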
NPC1 prom act – qHTS Assay for NPC1 Promoter Activators; Huh7 NPC1 promoter luciferase reporter, 24 h; Potency, µM (top dose mostly 9.22 µM), actives largely listed as activators; hit rate 2.4% among 320,000; AID 485313, 2010; further: nearly all actives have a fitted effect of over 60% in size
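In 1536-well qHTS, Huh7 cells harboring an NPC1 promoter–luciferase construct received compound for 24 h; activation was quantified by luminescence following luciferase reagent addition.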
SMN2 splice up – qHTS Assay for Enhancers of SMN2 Splice Variant Expression; HEK293 SMN2-luciferase splicing reporter, luminescence, 30-36 h; Potency, µM (titrated, usually from 46.1 µM), actives largely listed as activators; hit rate 2.8% among 210,000; further: nearly all actives have a fitted effect of over 55% in size
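qHTS luciferase splicing reporter: luminescence rises when SMN2 exon 7 is included in transfected HEK293 cells. Compound exposure lasted 30-36 h at 37C, with 4.5 mM final sodium butyrate as control, followed by a ONE-Glo read.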
A number is an active result; - = inactive; ? = inconclusive; . = not tested or not shown; [ ] = another dose, or the depositor's remark. Sampled rows, rich in hits. Any-hit rate of the full collection: about 7.5%. The call rests on the fitted dose curve; in most records, active means well fitted curve in the direction sought with a large enough effect; inconclusive means small, poorly fitted or top-dose-only effect, or another doubt; inactive means no such curve, though single readings can be large; an effect the other way counts as inactive or inconclusive.

SMILES | ELG1 genotox | Rab9 promoter act | FLuc modulator | NPC1 prom act | SMN2 splice up
O=C(NCC(c1cccnc1)N1CCOCC1)Oc1ccccc1 (stereo not drawn) | ? | ? | 15µM | - | 14µM
O=C(c1ccccc1)N1CCC2(CC1)OCCO2 | - | - | - | - | .
COc1ccc(NC(=O)CCCn2c(=O)oc3ccccc32)cc1Cl | ? | ? | 12µM | ? | ?
Cc1cc(C=C2C(=O)N(C)C(=S)N(C)C2=O)c(C)n1C1CCCC1 | ? | - | 2.39µM | - | -
COc1cccc(-n2c(=S)[nH]c3ccccc3c2=O)c1 | - | - | - | - | -
Cc1ccc(/C=C/C(=O)C2C(=O)c3ccccc3C2=O)cc1 | ? | ? | 0.19µM | ? | 10µM
CCOc1ccc(NC(=O)c2ccc(NC(=O)COC(=O)Cc3ccccc3)cc2)cc1 | ? | ? | - | ? | 20µM
CCC1/C=C/C=CCC(C)C(O)[C@@](C)(O)C(=O)C(C)C(O)C(C)C(=O)C(C)C(O)C(C)C=CC(=O)O[C@H]2C(C)C(CC1)O[C@]1(CCC(C)C(CC(C)O)O1)C2C (stereo partly drawn) | . | . | . | . | -
CCCCCCCCCCCCCCC[C@@H](O)[C@@H](N)COP(=O)(O)O | . | . | . | . | -
CC(=O)c1ccc(NC(=O)c2cc(CC(C)C)on2)cc1 | 18.4µM | - | ? | - | -
Cc1nc2ccccc2cc1C[N+]12CN3CN(CN(C3)C1)C2 | . | . | . | . | -[9.22 µM]
[O]=[Cd] | . | . | . | . | -
CCc1cc2c(=O)n(C(C)C(=O)OC3CCCCC3)cnc2s1 (stereo not drawn) | 9.2µM | ? | 15µM | ? | 11µM
Cc1ccccc1N1C(=O)/C(=C/c2ccco2)C(=O)NC1=S | - | - | 24µM | - | .
O=C(c1cc(-c2ccccc2)on1)N1CCC2(CC1)OCCO2 | ? | 4µM | 15µM | ? | 18µM
Cc1ncc([N+](=O)[O-])n1CCN=[N+]=[N-] | . | . | . | . | -[9.22 µM]
Nc1nc2c(ncn2[C@@H]2O[C@H](CO)[C@@H](O)[C@@H]2O)c(=[SH+])[nH]1.O=[N+]([O-])c1ccc(O)[c]([Hg])c1 | . | . | . | . | -[9.22 µM]
CN1C(=O)/C(=C/c2ccc(N3CCCCCC3)o2)C(=O)NC1=S | 21µM | 1.4µM | 4.8µM | 2.2µM | 11µM
Nc1cc(Cl)ccc1Cl | . | . | . | . | -
COc1ccc2c(c1)NP(=S)(Oc1ccccc1)N2 (stereo not drawn) | ? | - | 6.75µM | - | .
COc1ccc(-n2nc(C(=O)NCC(=O)N3CCC4(CC3)OCCO4)c3ccccc3c2=O)cc1OC | - | ? | 3µM | - | .
O=C(Nc1ccon1)c1cccn(Cc2ccccc2)c1=O | . | . | - | . | .
COc1cccc(N=Nc2c(O)[nH]c(=S)[nH]c2=O)c1 | ? | ? | 13µM | - | .
COc1ccc(OC)c(N2C(=O)NC(=O)/C(=C/c3ccc([N+](=O)[O-])s3)C2=O)c1 | - | - | 17µM | - | ?
Cc1ccc(S(=O)ON2CCC(C(=O)O)(c3ccccc3)CC2)cc1 (stereo not drawn) | . | . | . | . | -[9.22 µM]
SMILES | ELG1 genotox | Rab9 promoter act | FLuc modulator | NPC1 prom act | SMN2 splice up
CN(C)C(=O)Oc1ccc(OCc2nc3ccccc3[nH]2)cc1 | ? | 0.45µM | 1.5µM | ? | 7.1µM
CN1C(=O)/C(=C/c2ccc(Cl)s2)C(=O)NC1=S | - | - | ? | - | .
CC(=O)O/C(=C1/C[C@H]2[C@@H]3CC=C4C[C@@H](OC(C)=O)CC[C@]4(C)[C@@H]3CC[C@]2(C)C1=O)C(F)(F)F | . | . | . | . | -[9.22 µM]
O=c1cc(-c2ccc(O)c(O)c2)oc2cc(O)cc(O)c12 | ? | - | 23.9µM | - | 8.91µM
CCc1ccc(NC(=O)c2cccn(Cc3cccc([N+](=O)[O-])c3)c2=O)cc1 | . | . | 9.5µM | . | .
COc1ccc(C)cc1NC(=O)CN1CCN(CC(=O)Nc2ccccc2F)CC1 | ? | - | - | - | -
O=c1c(O)c(-c2ccc(O)c(O)c2)oc2cc(O)cc(O)c12 | - | - | ? | - | -
N#CC(C#N)=NNc1ccc(OC(F)(F)F)cc1 | . | . | . | . | -
Cc1c([C@@H](C)C2NC[C@H](C)C[C@@H]2O)ccc2c1C[C@@H]1[C@H]2CC=C2C[C@@H](O)CC[C@@]21C (stereo partly drawn) | . | . | . | . | -[9.22 µM]
CN(C)C(=O)Oc1ccc(OC(=O)c2ccccc2)cc1 | ? | - | 6.7µM | - | -
O=C(O)CCC1NCC2CC1CN1CCCCC21 (stereo not drawn) | . | . | . | . | -
C[C@H](NC(=O)[C@@H](N)Cc1ccc(O)cc1)C(=O)NCC(=O)N(C)[C@@H](Cc1ccccc1)C(=O)NCCO | . | . | . | . | -
COc1ccccc1NC(=O)c1oc2ccccc2c1NC(=O)c1ccccc1C(F)(F)F | . | . | 11µM | . | -
CC(C)Br | . | . | . | . | -
c1ccc(CCN2CCOCC2)nc1 | . | . | . | . | -[9.22 µM]
CSc1cccc(NC(=O)C2CCN(C(=O)c3cnn(-c4ccccc4)c3-n3cccc3)CC2)c1 | . | . | ? | . | -
O=C(Nc1ccc2c(c1)OCCO2)c1cccn(Cc2ccccc2)c1=O | . | . | 11µM | . | .
COc1ccc(/C=C2/C(=O)NC(=O)N(c3ccc(C)c(C)c3)C2=O)cc1CN1C(=O)c2ccccc2C1=O | - | - | - | - | -
CCc1nnc(NC(=O)CSc2ccc(-c3ccco3)nn2)s1 | - | - | 15µM | - | -
OC(c1ccccc1)(c1ccccc1)C1CCCN1 (stereo not drawn) | ? | 3.2µM | 12µM | - | -
